Screening results deposited in PubChem BioAssay by National Center for Advancing Translational Sciences (NCATS).
Shiga inhibitor – inhibitors of Shiga toxin in Vero cells; Vero cells, Shiga toxin protein synthesis inhibition reporter; inhibition, % at 38.7 µM; 290,000 tested, 9.2% active; AID 2315; in the data active means inhibition mostly above about 28%, no sharp cut-off; inactive means mostly below about 43%; further: 0% is about no effect
NS1 inh – inhibitors of influenza NS1 protein function | 270,000 tested, 0.4% active | AID 2326 | Potency, µM (titrated, usually from 46.1 µM), for the others: at the highest dose activity, positive = more growth; calls by dose curve; further: potency means the concentration at half of the fitted maximal effect; actives are rising curves; nearly all actives have a fitted effect of over 50% in size
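Recovery from NS1-induced slow growth read by OD600 in budding yeast switched to galactose assay medium (pH 6.0, -URA) at 1:100 dilution. Compound 23 nl per well; the matching strain lacking NS1 serves as control.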
CHX counter – counter-screen hit for Shiga toxin inhibitors, cycloheximide; 300,000 tested, 12% active; max response, %; AID 2314; cell reporter, cycloheximide protein synthesis inhibition counterscreen; in the data active means max response mostly above about 13%, no sharp cut-off; inactive means mostly below about 14%; further: read at 38.3 µM for the half of the compounds with a filed dose; 0% is about no effect
Pf growth 48h – inhibits P. falciparum growth in the first generation, 48 h. P. falciparum luciferase growth in erythrocytes, 48 h. Potency, µM (titrated, usually from 28.7 µM), inactives show at the highest dose activity change, negative = inhibition, actives largely listed as inhibitors. 310,000 tested, 5.9% active; further: potency means the concentration at half of the fitted maximal effect; on the % scale 0 is the no-effect control and ±100 the full control effect
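Parasite viability was followed by luminescence of a genomically integrated firefly luciferase. Cultures held 0.1% parasitemia at 2% hematocrit (final), incubated under 5% CO2 at 37 C.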
Sm TGR inh – S. mansoni TGR enzyme inhibition; Potency, µM (top dose mostly 114 µM), for inactives: at the top dose activity change, negative = inhibition, actives largely listed as inhibitors; purified TGR, DTNB reduction, TNB absorbance 405 nm; Q962Y6; AID 485364; 360,000 tested, 3% active; further: potency means the concentration at half of the fitted maximal effect; on the % scale 0 is the no-effect control and ±100 the full control effect; nearly all actives have a fitted effect of over 60% in size
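First, TGR (20 nM dispensed) and NADPH were mixed with compound. Second, a 15 min room-temperature incubation followed. Third, further NADPH and then DTNB were added to start the reaction. Finally, TNB absorbance was monitored kinetically.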
Pf growth 96h – inhibits malaria parasite growth, 96 h; P. falciparum luciferase reporter growth, 96 h; Potency, µM (series often up to 28.7 µM), inactives show at the highest dose activity change, negative = inhibition, hits mostly inhibitors; 320,000 tested, 6.9% active; AID 504834; further: potency means the concentration at half of the fitted maximal effect; on the % scale 0 is the no-effect control and ±100 the full control effect
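96 h incubation, 37 C, 5% CO2, of luciferase-reporter P. falciparum-infected RBCs (2% hematocrit, 0.05% parasitemia final) with test compounds; endpoint luminescence.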
Starred values were filed as active, the others as inactive; ? = inconclusive; nt = no result given; [ ] = remark or other dose. Sampled rows, rich in hits. Any-hit rate of the full collection: about 21%. Unless noted, the call rests on the fitted dose curve; in most records, active means well fitted curve in the direction sought with a large enough effect; inconclusive means small, poorly fitted or top-dose-only effect, or another doubt; inactive means no such curve, though single readings can be large; an effect the other way counts as inactive or inconclusive.

SMILES | Shiga inhibitor | NS1 inh | CHX counter | Pf growth 48h | Sm TGR inh | Pf growth 96h
COc1ccc(S(=O)(=O)N2CCCCC2)cc1NC(=O)CNc1ccccc1N1CCCC1=O | nt | nt | nt | ? | 7% | ?
COc1ccc(S(=O)(=O)N2CCCC(C(=O)NCc3cccnc3)C2)cc1OC (centres undefined) | nt | nt | nt | -20% | -1% | ?
O=C(CCCn1c(=O)[nH]c2cc(Cl)ccc2c1=O)NC1CCCCCCC1 | -8 | -4% | -1 | 14% | 11% | ?
COc1ccccc1CNCC(=O)NCc1ccc(C)cc1 | -12 | -2% | 1 | 20% | ? | ?
COC(=O)c1ccc(C2c3c(oc4cc(C)c(C)cc4c3=O)C(=O)N2CCCN(C)C)cc1 (centres undefined) | 8 | 7% | -1 | 5.2µM* | ? | 32%
COC(=O)c1ccc(OC(=O)c2cccnc2)cc1 | -1 | 7% | -3 | -1% | -22% | ?
CCOC(=O)c1c(C)[nH]c(C(=O)OCCOc2ccccc2C)c1C | 61* | -2% | 45* | 260% | -1% | 491%
C[C@@]12CCC=C[C@H]1[C@H](c1ccoc1)N(Cc1ccccc1)C2=O | -4 | -5% | -4 | 39% | 35µM* | 62%
COc1ccc(-c2nnc(SCC(=O)N3CCCCC3)o2)cc1 | 26 | -1% | 12 | 12% | 7% | -14%
O=[N+]([O-])c1nn(-c2ccc3c(c2)OCCO3)n(O)c1=NC1CCN(Cc2ccccc2)CC1 | 9 | nt | 3 | 32% | 6% | ?
Nc1nonc1C(=O)NCCNC(=O)c1cccc(Cl)c1 | -2 | -2% | -6 | 6% | 3% | -19%
CCOC(=O)N1CCN(C(=O)Nc2sc3nc4n(c(=O)c3c2C)CCC(C)CC4)CC1 (centres undefined) | 18 | 5% | -3 | 12µM* | 2.8µM* | 13µM*
Oc1ccc(N=C/C=C/c2cccc(Br)c2)cc1-c1nc2ccccc2s1 | 13 | 1% | 32* | ? | 40µM* | 5%
CC1(C(=O)N2CCN(c3ccc([N+](=O)[O-])cc3)CC2)CC1(Cl)Cl (centres undefined) | -5 | 5% | 1 | 29% | -19% | ?
CC(=O)c1ccc(-c2ccc(C(=O)NCC3CCCO3)o2)cc1 (centres undefined) | nt | nt | nt | -13% | 35µM* | -29%
CC(C)CCn1c(=O)c(C(=O)NCc2ccc3c(c2)OCO3)c(O)c2ccccc21 | -10 | ? | -4 | 5.9µM* | 17% | ?
CC(CCc1ccccc1)NC(=O)c1ccc(C(=O)NC(C)CCc2ccccc2)cc1 (centres undefined) | -12 | 6% | -2 | nt | 1% | -19%
O=C(Nc1nc(-c2cc(F)ccc2F)cs1)c1ccccn1 | 42* | nt | 15* | 8% | 1% | ?
COC(=O)c1cc2oc3ccccc3c2n1CC(=O)Nc1ccc(N(C)C)cc1 | nt | nt | nt | nt | 0% | nt
Cc1cc2c(C)ccc(C)c2nc1SCC(=O)c1cccs1 | 18 | 8% | -3 | ? | 5% | -8%
CCOc1ccc(C(=O)NCC(=O)OCCCOC(=O)CNC(=O)c2ccc(OCC)cc2)cc1 | -27 | 16% | 11 | 2% | 6% | 11%
O=C(Nc1ccc(Br)cc1F)c1cc(S(=O)(=O)NCc2ccc(F)cc2)ccc1F | nt | nt | nt | nt | 0% | nt
O=C(/C=C/c1ccc([N+](=O)[O-])cc1)N1CCN(c2ccccc2F)CC1 | 46* | 8% | 15* | 21% | -4% | 21%
CCOC(=O)CSc1nc2ccccc2c(=O)n1CCCCCC(=O)NCc1ccco1 | -6 | 5% | 7 | 12µM* | -9% | 33%
CCCCCCOC(=O)c1ccc(N)cc1 | 69* | -43% | 42* | 310% | -6% | 358%
Cc1nc(CS(=O)(=O)c2ccccc2)cc(Sc2ccc(Cl)cc2Cl)n1 | 68* | -13% | 17* | ? | -1% | ?
O=C(COC(=O)C1CC2CCCC(C1)C2=O)Nc1cccc(F)c1 (centres undefined) | nt | nt | nt | -13% | -8% | -27%
COc1ccc2[nH]c3c(=O)n(CCCC(=O)NC4CCCCC4C)c(=S)[nH]c3c2c1 (centres undefined) | -5 | 7% | -10 | 4% | -3% | -23%
